Experimental data: PubChem BioAssay (EPA / NIEHS)
Results filed as inconclusive are left out. Some structures have more than one record in an assay (separate samples or runs), and their calls can disagree. Calls of active or inactive are those of the source. The calls were made as follows: active = hit-call score of the fitted dose curve at least 0.9, where 1 is the maximum; inconclusive = response in the unintended direction; inactive = score below 0.9.

Each compound was assayed on Cytochrome P450 2B6 (Homo sapiens) (UniProt P20813) (assay: CLD_CYP2B6_6hr: CellzDirect (CLD) Gene Expression Assay for xenobiotic metabolism (CYP2B6) at 6 hours (AID 2283677);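 also: actives raise CYP2B6 transcript above DMSO baseline so AC50 marks an inducer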).
Experimental: CLD_6hr is a cell-based, multiplexed-readout assay that uses hepatocyte, a human liver primary cell, with measurements taken at 6 hours after chemical dosing in a 96-well plate.CLD_CYP2B6_6hr is one of 16 assay component(s) measured or calculated from the CLD_6hr assay. It is designed to make measurements of mRNA induction, a form of inducible reporter, as detected with chemiluminescence signals by Quantitative Nuclease Protection Assay (qNPA) technology.Data from the assay component CLD_CYP2B6_6hr was analyzed at the endpoint, CLD_CYP2B6_6hr, in the positive analysis fitting direction relative to DMSO as the negative control and baseline of activity. Using a type of inducible reporter, gain-of-signal activity can be used to understand changes in the reporter gene as they relate to the gene CYP2B6. Furthermore, this assay endpoint can be referred to as a primary readout. To generalize the intended target to other relatable targets, this assay endpoint is annotated to the cyp intended target family, where subfamily is xenobiotic metabolism.
Human hepatocyte cultures were treated daily for two consecutive days with fresh dosing solutions containing appropriate concentrations of the 320 ToxCast chemicals (chemical identities were blinded to CellzDirect and other ToxCast collaborators), vehicle control (0.2% DMSO), and positive control inducers as summarized in Table 1. Due to the large number of treatment groups and chemicals examined, the ToxCast chemicals were divided into two groups (spanning two independent cultures of hepatocytes from separate donor preparations (Hu778: ToxCast plates 1 and 2; Hu776: ToxCast plates 3 and 4). Each preparation of human hepatocyte cultures was treated with respective vehicle control, medium only control, set of six positive controls/reference chemicals for the five hepatic receptor pathways, and a subset of eight of the ToxCast chemicals (indoxacarb, pyrithiobac-sodium, norflurazon, cyhalofop-butyl, methomyl, thiram, acetochlor, and propiconazole). These replicate data, coupled with internal replicates designed within the blinded ToxCast chemical library, provided additional data to evaluate interindividual differences between hepatocyte preparations and their potential impact on chemical profiles.Cell morphology and integrity were evaluated using phase-contrast microscopy as an indicator of hepatocyte cell health (Tyson & Green, 1987). Cultures for each treatment group (i.e., media, vehicle [0.2% DMSO], positive control inducers [multiple concentrations], and the ToxCast chemicals [multiple concentrations]) were observed and cell morphology was assessed relative to vehicle control cultures at each harvest time point (0, 6, 24, or 48 h). […] Images were evaluated at the conclusion of the study to assess changes in cell integrity and account for the effects of chemical exposure on uncharacteristic changes in concentration-dependent gene expression profiles. The results from these determinations of apparent cytotoxicity were annotated (yes/no) alongside the corresponding qNPA data for reference.At the conclusion of each treatment period, hepatocyte cultures (96-well) were washed with 1 volume of HBSS, lysed by addition of 25 ul ArrayPlate lysis buffer (HTG, Tucson, AZ), and 70 ul/well of Denaturation Oil, denatured by incubation at 95C for 10 min, and frozen at approximately -70C until analysis by nuclease protection assay (qNPA) (Roberts et al., 2007). For qNPA analysis, cell lysates were thawed at 50C for approximately 30 min, qNPA probes were added, and samples were incubated at 95C for 10 min to begin the detection process by denaturing the target RNA, dissociating the duplexes and secondary structure hybridization. At the conclusion of the hybridization period, S1 nuclease reagent was added to each sample to digest all nonprotected nucleotides at 50C for 60-90 min. […]

Row | Compound | outcome | AC50
1 | CCC(C)OC(=O)N1CCCCC1CCO (configuration not stated) | inactive | –
2 | COC(=O)c1ccccc1S(=O)(=O)NC(=O)Nc1nc(OC(F)F)cc(OC(F)F)n1 | inactive | –
3 | CCCCOC(=O)C(C)Oc1ccc(Oc2ccc(C(F)(F)F)cn2)cc1 (configuration not stated) | inactive | –
4 | CCOC(=O)NCCOc1ccc(Oc2ccccc2)cc1 | – | 3.97 µM (active)
5 | COC(=O)c1c(Cl)nn(C)c1S(=O)(=O)NC(=O)Nc1nc(OC)cc(OC)n1 | inactive | –
6 | c1ccc(Nc2ccccc2)cc1 | – | 9.66 µM (active)
7 | CC(C)(C)[C@@H](O)[C@@H](Cc1ccc(Cl)cc1)n1cncn1 | – | 1.73 µM (active)
8 | CSC(=O)c1cccc2nnsc12 | inactive | –
9 | CCOC(=O)C(C)Oc1ccc(Oc2nc3ccc(Cl)cc3o2)cc1 (configuration not stated) | inactive | –
10 | CCOC(=O)COc1cc(-n2ncc(C(F)(F)F)c(C)c2=O)c(F)cc1Cl | – | 2.49 µM (active)
11 | COC(=O)c1ccc(CNS(C)(=O)=O)cc1S(=O)(=O)NC(=O)Nc1nc(OC)cc(OC)n1 | inactive | –
12 | CCN(CC)C(=O)c1cccc(C)c1 | – | 2.38 µM (active)
13 | CCSC(=O)N(CC(C)C)CC(C)C | – | 3.55 µM (active)
14 | C#CCOC(=O)[C@@H](C)Oc1ccc(Oc2ncc(Cl)cc2F)cc1 | – | 0.000426 µM (active)
15 | CCCN(CCC)C(=O)SCC | inactive | 0.165 µM (active)
16 | CCOC(=O)C(C)Oc1ccc(Oc2cnc3cc(Cl)ccc3n2)cc1 (configuration not stated) | inactive | –
17 | CCCCOC(=O)[C@@H](C)Oc1ccc(Oc2ccc(C(F)(F)F)cn2)cc1 | inactive | –
18 | CCCCCCC(C)OC(=O)COc1nc(F)c(Cl)c(N)c1Cl (configuration not stated) | inactive | –

Row | Compound | outcome | AC50
19 | c1ccc2[nH]c(-c3cscn3)nc2c1 | – | 10.2 µM (active)
20 | COC(=O)c1ccc(I)cc1S(=O)(=O)NC(=O)Nc1nc(C)nc(OC)n1 | – | 0.397 µM (active)
21 | CCCCC(CC)CN1C(=O)C2C3C=CC(C3)C2C1=O (configuration not stated) | – | 4.33 µM (active)
22 | Oc1ccc(C(c2ccc(O)cc2)C(Cl)(Cl)Cl)cc1 | inactive | –
23 | CN(C)C(=O)Nc1ccc(Cl)c(Cl)c1 | – | 4.6 µM (active)
24 | COC(=O)c1ccccc1C(=O)O | inactive | –
25 | CC1(C)C(C=C(Cl)Cl)C1C(=O)OCc1cccc(Oc2ccccc2)c1 (configuration not stated) | – | 0.083 µM (active)
26 | S=C(S)NCCNC(=S)S.[Mn+2].[S-]C([S-])=NCCN=C([S-])[S-].[Zn+2] | – | 2.55 µM (active)
27 | CCN(Cc1c(F)cccc1Cl)c1c([N+](=O)[O-])cc(C(F)(F)F)cc1[N+](=O)[O-] | – | 0.419 µM (active)
28 | COC(=O)c1cccc(C)c1S(=O)(=O)NC(=O)Nc1nc(OCC(F)(F)F)nc(N(C)C)n1 | – | 8.96 µM (active)
29 | COc1nc(C)nc(NC(=O)NS(=O)(=O)c2ccccc2OCCCl)n1 | inactive | –
30 | CCCCOCCOCCOCc1cc2c(cc1CCC)OCO2 | – | 1.27 µM (active)
31 | C=CCOC(Cn1ccnc1)c1ccc(Cl)cc1Cl (configuration not stated) | – | 0.0186 µM (active)
32 | CCCCC(CC)COC(=O)c1ccccc1C(=O)O (configuration not stated) | – | 4.36 µM (active)
33 | CCCN(CCC)c1c([N+](=O)[O-])cc(C(F)(F)F)c(N)c1[N+](=O)[O-] | – | 0.752 µM (active)
34 | COC(=O)CSc1cc(N=c2sc(=O)n3n2CCCC3)c(F)cc1Cl | – | 1.82 µM (active)
35 | CCCCCOC(=O)COc1cc(N2C(=O)C3=C(CCCC3)C2=O)c(F)cc1Cl | – | 20 µM (active)
36 | CC(C)(c1ccc(O)cc1)c1ccc(O)cc1 | – | 14.2 µM (active)
